# Sfp PPTase inh: Sfp phosphopantetheinyl transferase inhibition; Q9F4F7; Biochemical Sfp PPTase activity, qHTS; Potency, µM, without a hit: largest response in the series, negative = inhibition, most hits filed as inhibitors; hit rate 3.5% among 310,000; AID 1490;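 also: the enzyme is Sfp with the accession as filed and its product quenches rhodamine fluorescence; 0% = enzyme reaction without inhibitor and -100% = no enzyme wells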
#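 Step 1, compound plus 15 nM Sfp-PPTase, 15 min, room temperature. Step 2, add rhodamine-CoA (5 uM) and BHQ-2-YbbR (12.5 uM). Step 3, read 525/598 nm fluorescence at 0 and 30 min.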
# BAZ2B inh: inhibitors of human BAZ2B bromodomain; Potency, µM (top dose mostly 114 µM), for the others: at the top dose activity change, negative = inhibition, usual class: inhibitors; hit rate 4.4% among 360,000; AlphaScreen BAZ2B-H3K14Ac peptide displacement; AID 504333; Q9UIF8; also: % is scaled to controls: 0 for no effect and ±100 for the full control effect; nearly all actives have a fitted effect of over 60% in size
#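 AlphaScreen displacement: compounds (up to 110uM) incubated 30 min at room temperature with a preformed 50 nM BAZ2B/50 nM biotinylated H3K14Ac peptide complex in PBS pH 7.4 with Tween-20. Donor and acceptor beads at 10 ug/mL final added, 20 min light-protected before reading.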
# JMJD2A Tudor: JMJD2A Tudor domain (human) inhibition; AID 504339; AlphaScreen JMJD2A-Tudor / H3K4me3 peptide binding; Potency, µM (doses to about 114 µM), for inactives: top-dose activity change, negative = inhibition, usual class: inhibitors; O75164; hit rate 4.4% among 390,000; also: % is scaled to controls: 0 for no effect and ±100 for the full control effect; nearly all actives have a fitted effect of over 50% in size
# G9a block: blocks human histone lysine methyltransferase G9a; G9a H3K9 monomethylation, AlphaScreen, 2 h; Potency, µM (highest dose often 102 µM), for inactives: at the top dose activity, negative = inhibition, usual class: inhibitors; hit rate 8.8% among 350,000; AID 504332; also: % is scaled to controls: 0 for no effect and ±100 for the full control effect; nearly all actives have a fitted effect of over 75% in size
# Target sequence (Q96KQ7 913-1193 limits assumed): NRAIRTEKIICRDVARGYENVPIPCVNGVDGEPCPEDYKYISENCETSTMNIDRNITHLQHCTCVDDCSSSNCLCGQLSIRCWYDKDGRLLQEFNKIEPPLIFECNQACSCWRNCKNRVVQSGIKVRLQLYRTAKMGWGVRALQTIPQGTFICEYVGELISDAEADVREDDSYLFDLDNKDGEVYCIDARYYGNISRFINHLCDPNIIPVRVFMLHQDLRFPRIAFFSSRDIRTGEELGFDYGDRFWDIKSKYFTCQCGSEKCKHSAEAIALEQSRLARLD
#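 Signal arises when biotinylated H3K9 peptide, once monomethylated, bridges streptavidin donor and antibody-captured acceptor beads. Enzyme at 20 nM was preincubated 15 min with test compounds; peptide 500 nM and SAM 20 uM then reacted for 2 h.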
# HP1b chromo inh: inhibitors of HP1-beta chromodomain binding to methylated histone tails | P83916 | AlphaScreen HP1-beta / biotin-H3K9me3 peptide binding | Potency, µM (doses to about 114 µM), without a hit: top-dose activity change, negative = inhibition, usual class: inhibitors | hit rate 0.56% among 390,000; also: nearly all actives have a fitted effect of over 70% in size
# Target sequence (P83916 whole entry, looked up): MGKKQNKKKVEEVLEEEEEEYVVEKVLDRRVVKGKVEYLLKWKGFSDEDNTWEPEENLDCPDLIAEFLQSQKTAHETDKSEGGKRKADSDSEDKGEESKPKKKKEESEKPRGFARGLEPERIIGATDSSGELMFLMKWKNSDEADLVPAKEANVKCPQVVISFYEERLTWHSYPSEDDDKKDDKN
#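 AlphaScreen: HP1-beta (50 nM) preformed 30 min with biotin-H3(1-18)K9me3 peptide (50 nM) in PBS pH 7.4, 0.01% Tween-20. Compound added for 30 min at RT, then streptavidin donor/nickel chelate acceptor beads (10 ug/mL) for 30 min.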
# Active calls of the source: *; ? = inconclusive; . = not tested or not shown; [ ] = dose if it differs, or a comment. Compounds with a hit are over-represented: about 12% of the library has one in this group of screens. Calls follow the shape of the dose curve; as a rule, active = well fitted curve in the direction sought with a large enough effect; inconclusive = small, poorly fitted or top-dose-only effect, or another doubt; inactive = no such curve, though single readings can be large; an effect the other way counts as inactive or inconclusive. Potency is read from the fitted curve at half-maximal effect.
SMILES,Sfp PPTase inh,BAZ2B inh,JMJD2A Tudor,G9a block,HP1b chromo inh
O=C(O)c1cccc(N/N=C/c2cc(Br)cc(Br)c2O)c1,8.9%,?,?,?,-16.7%
Cc1cccc(NC(=O)c2c(C)nn(-c3ccccc3)c2Cl)c1,8.5%,-1.1%,5.8%,67.1%,53.4%
N#Cc1ccc(-c2csc(NC(=O)C3CC3)n2)cc1,-6.8%,12.8%,-11.3%,-17.7%,30.5%
CCCn1c(=O)c2ccccc2n2c(=S)[nH]nc12,79.4µM*,-5.2%,1.41µM*,3.55µM*,26.6%
CCN1CCN(c2ccc(NC(=O)COc3ccccc3Cl)cc2)CC1,5.3%,-1.7%,-18.0%,-26.3%,16.2%
O=C(NCCc1ccccc1F)C(=O)Nc1nccs1,10.7%,-3.9%,-7.6%[11.4 µM],-42.5%,-8.9%
CCC(Sc1nnc(-c2ccc(OC)cc2)c(-c2ccc(OC)cc2)n1)C(=O)Nc1cccc(OC)c1 (stereo not given),.,-22.3%,-26.0%,?,1.8%
COc1cccc(CNC(=O)CN2C(=O)COc3ccc(S(=O)(=O)N4CCCCCC4)cc32)c1,7.4%,-0.4%,-9.7%,25.6%,22.3%
CCOC(=O)c1c(C)oc2nc(C)nc(NCc3ccccc3OCC)c12,.,-19.1%[57.1 µM],-1.9%,-23.1%[59 µM],24.3%
CC(=O)N(Cc1cc(=O)[nH]c2ccccc12)c1ccccc1,8.5%,?,-18.2%,?,21.8%
COc1ccc(C/C(=N\O)c2ccc(OC)cc2)cc1,8.6%,1.3%,-8.1%,-11.5%[2.33 µM],41.1%
Cc1c(C(=O)N2CCN(c3ccccc3)CC2)oc2c1C(=O)CC(C)(C)C2,19.6%,-24.6%,-10.3%,15.9%,18.8%
Cc1cc(C)c2c(=O)n(CC(=O)Nc3ccc(Cl)cc3)sc2n1,3.55µM*,39.8µM*,1.12µM*,0.0891µM*,7.94µM*
Cc1ccc(S(=O)(=O)N2CC=C(C(=O)NC3CC3)CC2)cc1,10.8%,0.2%,-10.3%[11.4 µM],?,12.4%
O=C(NCCSc1ncc(-c2ccc(F)cc2)[nH]1)c1ccco1,.,-9.0%,-8.2%,50.1µM*,19.2%
O=C(c1ccccc1)N1N=C(c2cccs2)CC1c1ccccc1O (stereo not given),?,?,-34.4%,-4.0%,4.6%
O=c1nc2n(c3sc4c(c13)CCCC4)C(CBr)CS2 (stereo not given),-10.5%,-2.2%,-14.4%,50.1µM*,22.5%
COC(=O)c1cc2oc3ccccc3c2n1Cc1ccccn1,39.8µM*,-8.1%,1.1%,-33.8%,28.9%
C=CCn1c(SCc2cccc3ccccc23)nnc1-c1cccnc1,4.0%,1.4%,-10.8%,.,20.9%
Clc1ccccc1-c1nnc2sc(-c3ccc4c(c3)OCO4)nn12,10µM*,3.3%,?,1.78µM*,?
Cc1ccccc1C(=O)Nc1ccc(C(=O)OCc2cc(=O)n3nc(C(C)C)sc3n2)cc1,.,-3.2%,-14.2%,5.9%[59 µM],13.0%
CC(C)(C)OC(=O)[C@H](CCCCN)NC(=O)c1nc[nH]c1C(=O)N[C@@H](CCCCN)C(=O)OC(C)(C)C,.,.,50.1µM*,.,46.4%
COc1ccc(NC(=O)CSc2ccc(-c3ccco3)nn2)cc1OC,44.7µM*,-24.1%,-23.6%,?,21.7%
Nc1nonc1C(=O)NCCNc1ncccc1[N+](=O)[O-],5.9%,.,-17.3%,-5.8%,19.8%
COc1ccc(C)cc1NC(=O)C(c1ccccc1)N1CCNC(=O)C1 (stereo not given),20.2%,-9.0%,.,50.1µM*,.
SMILES,Sfp PPTase inh,BAZ2B inh,JMJD2A Tudor,G9a block,HP1b chromo inh
C/C(CCC1CC(C)OC1=O)=N/Nc1nc(-c2ccccc2)cs1 (stereo not given),50.1µM*,?,?,8.91µM*,-33.2%
CC1(C)CC(N(Cc2ccc(F)cc2)C(=O)c2ccc(F)cc2)CCO1 (stereo not given),12.8%,-3.4%,0.7%,-2.6%,29.8%
COC(=O)C(Cc1ccc(O)cc1)NC(=O)CCc1nc2ccccc2s1 (stereo not given),-4.3%,-38.1%,-9.7%,39.8µM*,-0.5%
O=C(Nc1ccc(Br)cn1)c1cccc(C(=O)Nc2ccc(Br)cn2)c1,1.7%,-1.1%,89.1µM*,20.1%,62.7%
CC1(C)CC1C(=O)N/C(=C/CCCCSCC(N)C(=O)O)C(=O)O (stereo not given),-4.7%,.,.,1.0%[12.7 µM],.
CCOc1cccc(/C(O)=C2/C(=O)C(=O)N(CCOC)C2c2ccco2)c1 (stereo not given),?,8.6%,79.4µM*,?,19.2%
CCOC(=O)c1c(NC(=S)Nc2ccc(OC)cc2)sc2c1CCCCC2,-2.8%,-32.4%,-34.4%[57.1 µM],?,?
COc1ccc(C(c2nnnn2Cc2ccccc2)N2CCN(C(=O)c3ccco3)CC2)cc1 (stereo not given),4.3%,-33.8%,-2.7%[11.4 µM],56.2µM*,27.1%
CC(C)Cn1c(-c2ccc(Br)cc2)c[nH]c1=S,8.0%,?,50.1µM*,0.891µM*,?
CN1CN(C)C(c2ccncc2)=C1c1ccncc1,-10.6%,-8.6%,-7.0%,39.8µM*,21.7%
CCOC(=O)c1cc2occc2n1CCCN1C(=O)c2ccccc2C1=O,-23.5%,50.1µM*,?,14.1µM*,?
Cc1ccc(NC(=S)NC(=O)C2CCCC2)cc1C,-6.5%,-7.7%,6.2%,35.5µM*,53.8%
CN1C(=O)CC(N2CCN(c3ncccn3)CC2)C1=O (stereo not given),3.8%,1.1%,-3.0%,25.0%[59 µM],32.5%
CCOCCCNC(=O)C(NC(=O)c1ccccc1O)c1ccc(Cl)cc1 (stereo not given),11.8%,8.7%,-9.6%,-9.6%,56.0%
O=C(NCc1ccco1)C12CN(Cc3ccccc3)CC1C(c1cccc([N+](=O)[O-])c1)=NO2 (stereo not given),1.0%,?,?,44.7µM*,-6.8%
O=C(CSc1cccc[n+]1[O-])Nc1cc([N+](=O)[O-])ccc1Cl,-6.4%,14.8%,-16.5%,-10.0%,22.2%
CN1CCCN(C(=O)c2cccc(Br)c2)CC1,3.7%,-2.3%,-2.8%,.,31.2%
Cc1ccc(S(=O)(=O)N2c3ccccc3NC(=O)C2CC(=O)Nc2ccccc2)cc1 (stereo not given),9.2%,-2.5%,-14.3%,-21.3%,26.3%
CC(C)n1c(N2CCN(C(=O)Nc3ccc(Cl)cc3)CC2)nc2ccccc21,12.2%,2.3%,-16.8%,6.4%,28.1%
COc1cc(OC)cc(C(=O)NCCN2CCOCC2)c1,-21.1%,50.1µM*,10µM*,8.91µM*,?
CC[N+](CC)(CC)CCOc1ccc(/C=C/c2ccccc2)cc1,-14.6%,56.2µM*,?,8.9%[59 µM],12.9%
COc1cc2nc(SCc3ccc(C(F)(F)F)cc3)n(Cc3cccs3)c(=N)c2cc1OC,9.0%,-6.4%,14.7%,20.7%[59 µM],29.0%
C#CCOCCOCCOCCNc1nc(N2CCN(C(=O)[C@H](CCCCN)n3cc(CC(C)O)nn3)CC2)nc(N2CCN(C(=O)[C@H](CCCCN)n3cc(CC(C)O)nn3)CC2)n1 (stereo not given in full),.,-34.3%,-14.9%,-2.9%[2.33 µM],38.4%
CS(=O)(=O)N1CCSC1c1ccc(Br)cc1 (stereo not given),17.0%,3.4%,0.0%[11.4 µM],3.3%,65.2%
COc1ccc(Br)cc1/C=N/NC(=O)c1cc(Br)ccc1O,5.4%,56.2µM*,.,39.8µM*,.
O=C(NCCc1nc2ccccc2[nH]1)/C(=C/c1ccco1)NC(=O)c1ccccc1Br,?,-10.4%,-22.0%,?,26.8%

# Assay outcomes from PubChem BioAssay.
